Results published in PubChem BioAssay AID1159580 (chemical genetic matrix, 2015).
Several values for one entry are separate records, joined by “and”; a condition that tells them apart may be missing. Equal values may be shown once. The whole screen tested about 5,500 compounds, of which about 2,000 (36%) were called active. Roughly 18% stayed inconclusive and do not appear here. Rule as the data show it: active = normalized growth mostly below about 0.91 (no sharp cut-off); inconclusive = no clear call, values can overlap the other calls; inactive = mostly above about 0.92. Some of the results follow.

Test: chemical genetic growth profiling, strain panel (AID 1159580);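 also: tested at 20 µM; growth read once vehicle control cultures reached saturation at 30 °C; 1 = growth at the plate median or of vehicle wells; lower values mean less growth of the strain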
Details: S. cerevisiae deletion strains, growth OD

Measured: normalized growth

CC(C)c1c(O)ccc2c1CCC1[C@@](C)(CO)CCC[C@]21C (stereo partly specified)
inactive: locus YAL013W, strain DEP1, stronger effect = lower value 0.978 | locus YAL021C, strain ccr4, stronger effect = lower value 1.01 | locus YAL026C, strain drs2, stronger effect = lower value 1.01 | locus YAL030W, strain snc1, stronger effect = lower value 1.01 | locus YBL061C, strain skt5, stronger effect = lower value 1.01 | locus YBR009C, strain hhf1, stronger effect = lower value 1.04 | locus YBR021W, strain FUR4, stronger effect = lower value 0.945 | locus YBR023C, strain chs3, stronger effect = lower value 1.03 | locus YBR171W, strain sec66, stronger effect = lower value 1.02 | locus YBR229C, strain ROT2, stronger effect = lower value 0.958 | locus YBR231C, strain swc5, stronger effect = lower value 1.02 | locus YBR279W, strain paf1, stronger effect = lower value 1.02 | locus YCL011C, strain gbp2, stronger effect = lower value 1.02 | locus YCL016C, strain dcc1, stronger effect = lower value 1.02 | locus YCL029C, strain bik1, stronger effect = lower value 0.941 | locus YCL069W, strain vba3, stronger effect = lower value 1.02 | locus YCR088W, strain abp1, stronger effect = lower value 1.02 | locus YDL005C, strain med2, stronger effect = lower value 1.02 | locus YDL035C, strain GPR1, stronger effect = lower value 0.964 | locus YDL040C, strain nat1, stronger effect = lower value 1.01 | locus YDL074C, strain BRE1, stronger effect = lower value 0.834 | locus YDL101C, strain DUN1, stronger effect = lower value 0.947 | locus YDL134C, strain PPH21, stronger effect = lower value 0.911 | locus YDL185W, strain tfp1, stronger effect = lower value 0.975 | locus YDL192W, strain arf1, stronger effect = lower value 0.92 | locus YDR001C, strain nth1, stronger effect = lower value 1.01 | locus YDR069C, strain doa4, stronger effect = lower value 1 | locus YDR101C, strain arx1, stronger effect = lower value 0.967 | locus YDR137W, strain rgp1, stronger effect = lower value 0.885 | locus YDR150W, strain NUM1, stronger effect = lower value 0.983 | locus YDR159W, strain sac3, stronger effect = lower value 1.02 | locus YDR195W, strain ref2 1.05 | locus YDR297W, strain sur2, stronger effect = lower value 1.02 | locus YDR334W, strain swr1, stronger effect = lower value 1.03 | locus YDR335W, strain msn5, stronger effect = lower value 1.03 | locus YDR388W, stronger effect = lower value 0.957 | locus YDR392W, strain spt3, stronger effect = lower value 0.991 | locus YEL003W, strain gim4, stronger effect = lower value 1.01 | locus YEL037C, strain rad23, stronger effect = lower value 1.02 | locus YEL061C, strain CIN8 (second series), stronger effect = lower value 1.03 | locus YEL061C, strain CIN8, stronger effect = lower value 0.971 | locus YER015W, strain faa2, stronger effect = lower value 1.02 | locus YER016W, strain bim1, stronger effect = lower value 1.01 | locus YER110C, stronger effect = lower value 0.971 | locus YER111C, strain swi4, stronger effect = lower value 1.04 | locus YER155C, strain BEM2 (second series), stronger effect = lower value 1.03 | locus YER155C, strain BEM2, stronger effect = lower value 0.966 | locus YER167W, strain BCK2, stronger effect = lower value 0.949 | locus YFR010W, strain ubp6, stronger effect = lower value 1.03 | locus YGL078C, strain dbp3, stronger effect = lower value 0.961 | locus YGL167C, strain pmr1, stronger effect = lower value 1.01 | locus YGL173C, strain kem1, stronger effect = lower value 1.02 | locus YGL227W, strain vid30, stronger effect = lower value 1.02 | locus YGL240W, strain doc1, stronger effect = lower value 1.01 | locus YGL248W, strain PDE1, stronger effect = lower value 0.924 | locus YGL253W, strain hxk2, stronger effect = lower value 1.01 | locus YGR078C, strain PAC10, stronger effect = lower value 0.889 | locus YGR135W, strain pre9, stronger effect = lower value 0.93 | locus YGR252W, strain gcn5, stronger effect = lower value 0.88 | locus YHR013C, strain ard1, stronger effect = lower value 1.03 | locus YHR027C, strain rpn1, stronger effect = lower value 1.03 | locus YHR030C, strain SLT2, stronger effect = lower value 1.04 | locus YHR079C, strain IRE1 (second series), stronger effect = lower value 0.96 | locus YHR079C, strain IRE1, stronger effect = lower value 1.07 | locus YHR094C, strain hxt1, stronger effect = lower value 0.958 | locus YHR129C, strain ARP1, stronger effect = lower value 0.949 | locus YHR142W, strain chs7, stronger effect = lower value 1.01 | locus YHR200W, strain rpn10, stronger effect = lower value 0.931 | locus YIL066C, strain RNR3, stronger effect = lower value 0.94 | locus YIL073C, strain SPO22, stronger effect = lower value 0.871 | locus YIL125W, strain kgd1, stronger effect = lower value 0.973 | locus YIR030C, strain dcg1, stronger effect = lower value 0.954 | locus YJL092W, strain hpr5, stronger effect = lower value 1.01 | locus YJL095W, strain BCK1 (second series), stronger effect = lower value 1 | locus YJL095W, strain BCK1, stronger effect = lower value 0.811 and 1.03 | locus YJL115W, strain asf1, stronger effect = lower value 1.03 | locus YJL129C, strain trk1, stronger effect = lower value 0.961 | locus YJL134W, strain LCB3, stronger effect = lower value 0.973 | locus YJL154C, strain vps35, stronger effect = lower value 1.01 | locus YJL164C, strain tpk1, stronger effect = lower value 1.02 | locus YJL166W, strain qcr8, stronger effect = lower value 1.01 | locus YJL168C, strain set2, stronger effect = lower value 0.957 | locus YJL187C, strain SWE1 (second series), stronger effect = lower value 0.918 | locus YJR066W, strain TOR1, stronger effect = lower value 1.01 | locus YKL009W, strain mrt4, stronger effect = lower value 0.91 | locus YKL068W, stronger effect = lower value 0.965 | locus YKL085W, strain MDH1 (second series), stronger effect = lower value 0.961 | locus YKL085W, strain MDH1, stronger effect = lower value 0.961 | locus YKL160W, strain elf1, stronger effect = lower value 1.02 | locus YKL190W, strain CNB1, stronger effect = lower value 0.979 | locus YKR026C, strain gcn3, stronger effect = lower value 1.02 | locus YKR091W, strain srl3, stronger effect = lower value 1.01 | locus YLL001W, strain dnm1, stronger effect = lower value 1.01 | locus YLL026W, stronger effect = lower value 1.01 | locus YLL041C, strain sdh2, stronger effect = lower value 1.03 | locus YLR027C, strain aat2, stronger effect = lower value 0.999 | locus YLR058C, strain SHM2, stronger effect = lower value 0.944 | locus YLR102C, strain apc9, stronger effect = lower value 0.959 | locus YLR113W, strain HOG1, stronger effect = lower value 0.996 | locus YLR221C, strain rsa3, stronger effect = lower value 1.01 | locus YLR258W, strain gsy2, stronger effect = lower value 1.03 | locus YLR268W, strain sec22, stronger effect = lower value 0.926 | locus YLR320W, strain mms22, stronger effect = lower value 1.01 | locus YLR330W, strain CHS5, stronger effect = lower value 0.951 | locus YLR342W, strain FKS1, stronger effect = lower value 1.01 | locus YLR357W, strain rsc2, stronger effect = lower value 1.08 | locus YLR370C, strain arc18, stronger effect = lower value 1.03 | locus YLR371W, strain rom2, stronger effect = lower value 0.97 | locus YLR384C, strain iki3, stronger effect = lower value 1.03 | locus YML016C, strain PPZ1, stronger effect = lower value 0.97 | locus YML032C, strain rad52, stronger effect = lower value 0.909 | locus YML120C, strain ndi1, stronger effect = lower value 1.02 | locus YML124C, strain tub3, stronger effect = lower value 0.959 | locus YMR058W, strain fet3, stronger effect = lower value 1.02 | locus YMR078C, strain ctf18, stronger effect = lower value 0.928 | locus YMR125W, strain sto1, stronger effect = lower value 1.03 | locus YMR129W, stronger effect = lower value 1.02 | locus YMR205C, strain PFK2, stronger effect = lower value 1.01 | locus YMR223W, strain ubp8, stronger effect = lower value 0.914 | locus YMR231W, strain pep5, stronger effect = lower value 1.04 | locus YMR307W, strain GAS1, stronger effect = lower value 0.7 | locus YNL067W, strain RPL9B, stronger effect = lower value 0.939 | locus YNL071W, strain lat1, stronger effect = lower value 1.02 | locus YNL183C, strain NPR1, stronger effect = lower value 0.994 | locus YNL209W, strain ssb2, stronger effect = lower value 1.02 | locus YNL233W, strain BNI4, stronger effect = lower value 0.885 | locus YNL248C, strain rpa49, stronger effect = lower value 1.04 | locus YNL250W, strain rad50, stronger effect = lower value 0.965 | locus YNL271C, strain bni1, stronger effect = lower value 0.961 | locus YNL298W, strain CLA4, stronger effect = lower value 0.951 | locus YNL322C, strain KRE1 (second series), stronger effect = lower value 1.03 | locus YNR049C, strain mso1, stronger effect = lower value 1.01 | locus YNR052C, strain pop2, stronger effect = lower value 0.92 | locus YOL012C, strain htz1 1.16 | locus YOL147C, strain pex11, stronger effect = lower value 0.942 | locus YOR001W, strain rrp6, stronger effect = lower value 1.02 | locus YOR061W, strain CKA2, stronger effect = lower value 0.964 | locus YOR069W, strain VPS5, stronger effect = lower value 0.965 | locus YOR070C, strain gyp1, stronger effect = lower value 1.01 | locus YOR080W, strain dia2, stronger effect = lower value 1.02 | locus YOR083W, strain WHI5, stronger effect = lower value 1.02 | locus YOR106W, strain vam3, stronger effect = lower value 1.04 | locus YOR136W, strain idh2, stronger effect = lower value 0.966 | locus YOR144C, strain elg1, stronger effect = lower value 0.961 | locus YOR231W, strain MKK1, stronger effect = lower value 1.03 | locus YOR265W, strain rbl2, stronger effect = lower value 1 | locus YOR270C, strain vph1, stronger effect = lower value 1.01 | locus YOR290C, strain snf2, stronger effect = lower value 1.04 | locus YOR316C, strain cot1, stronger effect = lower value 0.956 | locus YPL051W, strain arl3, stronger effect = lower value 1.02 | locus YPL055C, strain LGE1, stronger effect = lower value 0.887 | locus YPL078C, strain atp4, stronger effect = lower value 1.04 | locus YPL106C, strain sse1, stronger effect = lower value 1.07 | locus YPL240C, strain hsp82, stronger effect = lower value 1.01 | locus YPL256C, strain CLN2, stronger effect = lower value 1.08 | locus YPR119W, strain clb2, stronger effect = lower value 0.948 | locus YPR141C, strain kar3, stronger effect = lower value 0.955 | locus YPR167C, strain met16, stronger effect = lower value 0.953 | strain wtn01, stronger effect = lower value 0.945
active: locus YDR162C, strain NBP2, stronger effect = lower value 0.79 | locus YDR318W, strain mcm21, stronger effect = lower value 0.911 | locus YDR502C, strain sam2, stronger effect = lower value 0.898 | locus YGL086W, strain mad1, stronger effect = lower value 0.898 | locus YKR001C, strain vps1, stronger effect = lower value 0.895 | locus YLR039C, strain RIC1, stronger effect = lower value 0.443 | locus YLR262C, strain YPT6 (second series), stronger effect = lower value 0.842 | locus YLR262C, strain YPT6, stronger effect = lower value 0.397 | locus YLR418C, strain cdc73, stronger effect = lower value 0.725 | locus YNL307C, strain MCK1, stronger effect = lower value 0.885 | locus YOR184W, strain ser1, stronger effect = lower value 0.778 | locus YPR163C, strain tif3, stronger effect = lower value 0.883
